# From PubChem BioAssay (NCI)
# The panel holds about 83,000 compounds, 20% with a hit somewhere; the sample as a whole holds those more often.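 The test compound was applied at a single concentration to cells in 96-well plates for 48 hours, and percent growth was recorded.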 The source made the active and inactive calls. Rule for the calls: active = growth percent below 10; inactive = the rest.
# Test system: CCRF-CEM leukemia
# Assay: NCI-60 one-dose screen, 48 h (100 = growth as untreated, 0 = no growth, -100 = all killed)
# Details: 10 µM unless noted
row,Compound,growth
1,Cc1ccccc1NC(=O)c1cccc(NC(=O)CCl)c1,8.03% (active)
2,COc1ccc(-c2cc(-c3cc(OC)c(OC)c(OC)c3)[nH]c(=O)c2C#N)cc1,76.7% (inactive)
3,O=C(CSc1nc2c(c(=O)[nH]1)CCCC2)Nc1ccccc1C(=O)O,101% (inactive)
4,N/C(=N\c1nc2ccccc2s1)NC(=O)Nc1ccccc1[N+](=O)[O-],1.29% (active)
5,FC(F)(F)c1cc2c(Cl)ncnc2n1CCN1CCOCC1,36.6% (inactive)
6,O=C(NNC(=O)c1ccc(OCc2nc3ccc(Cl)cc3[nH]2)cc1)Nc1ccc(Cl)c(Cl)c1,88.5% (inactive)
7,Clc1ccc(-c2nc3c4c(-c5ccccc5)c(-c5ccccc5)n(Cc5ccccc5)c4ncn3n2)cc1,-2.09% (active)
8,COc1c(B(O)O)cc(F)cc1-c1nc2c(F)cc3[nH]ncc3c2c2c1CCCC2,-3.23% (active)
9,C/C(=N\Nc1ccc(C(=O)O)cc1)c1cnn(-c2cc(=O)[nH]c3ccc(C)cc23)c1C,93% (inactive)
10,O=C1Nc2cc(-c3ccc(NS(=O)(=O)c4ccc([N+](=O)[O-])cc4)cc3)ccc2/C1=C/c1ccc[nH]1,27.5% (inactive)
11,COc1ccc(NC(=O)CSc2nnc(-c3ccc(-c4nc5ccc(Cl)cc5[nH]4)cc3)o2)cc1,54.2% (inactive)
12,COc1ccc2[nH]c(O)c(N=Nc3nc(-c4ccc(C#N)cc4)cs3)c2c1,86.4% (inactive)
13,COc1ccc(-c2nc3ccc(-c4nnc(SCC(=O)Nc5ccc(/C(C)=N\O)cc5)o4)cc3[nH]2)cc1,55.6% (inactive)
